Results filed as inconclusive are left out. Unless noted, calls come from the whole dose curve; as a rule, active = well fitted curve in either direction with a large enough effect (not every such curve was filed as active); inconclusive = small, poorly fitted or top-dose-only effect, or another doubt; inactive = flat fitted curve, though single readings scatter.
How the values were obtained:
[1] = AP1 Signaling Pathway (AID 357); conditions: ME-180 AP-1-bla reporter, EGF-induced, beta-lactamase ratio, 5 h; at 17.2 µM (top of the series) unless noted;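 note: ME-180 reporter cells stimulated with EGF at its EC50 level; % is set by controls: 0 for no effect and ±100 for the full control effect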
Outline: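 Beta-lactamase reporter under AP-1 response element, ME-180 background. Stimulus: EC50 EGF. Compound exposure 5 h, 37 °C. Detection: CCF4, 2.5 h RT, 460/530 nm. Values: AC50 from titration.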

[2] = Stat Signaling Pathway (AID 446); conditions: ME-180 (cervical carcinoma) SIE beta-lactamase reporter, IL-6 stimulated, 5 h; at 17.2 µM (top of the series) unless noted;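 note: ME-180 cervical cancer cells given 40 pM IL-6 alongside compound; SIE-controlled beta-lactamase reporter measured as 460/530 nm FRET emission ratio; % is set by controls: 0 for no effect and ±100 for the full control effect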
Outline: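 Emission at 460 and 530 nm (excitation 405 nm) reports SIE-controlled beta-lactamase in ME-180 cells. Cells received compound with 40 pM IL-6 for 5 hrs at 37 C; data scaled between 300 pM IL-6 and 125 nM JAK-inhibitor controls.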

[3] = molecular target: Glucocorticoid receptor (Homo sapiens) (UniProt P04150); experiment: GR-GFP Redistribution (AID 450;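 active = compounds whose dose series gives a full or clear partial fitted curve of increased nuclear translocation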; note: potency is the fitted concentration of half-maximal effect)
Sequence of Glucocorticoid receptor (Homo sapiens) (P04150 whole entry, looked up): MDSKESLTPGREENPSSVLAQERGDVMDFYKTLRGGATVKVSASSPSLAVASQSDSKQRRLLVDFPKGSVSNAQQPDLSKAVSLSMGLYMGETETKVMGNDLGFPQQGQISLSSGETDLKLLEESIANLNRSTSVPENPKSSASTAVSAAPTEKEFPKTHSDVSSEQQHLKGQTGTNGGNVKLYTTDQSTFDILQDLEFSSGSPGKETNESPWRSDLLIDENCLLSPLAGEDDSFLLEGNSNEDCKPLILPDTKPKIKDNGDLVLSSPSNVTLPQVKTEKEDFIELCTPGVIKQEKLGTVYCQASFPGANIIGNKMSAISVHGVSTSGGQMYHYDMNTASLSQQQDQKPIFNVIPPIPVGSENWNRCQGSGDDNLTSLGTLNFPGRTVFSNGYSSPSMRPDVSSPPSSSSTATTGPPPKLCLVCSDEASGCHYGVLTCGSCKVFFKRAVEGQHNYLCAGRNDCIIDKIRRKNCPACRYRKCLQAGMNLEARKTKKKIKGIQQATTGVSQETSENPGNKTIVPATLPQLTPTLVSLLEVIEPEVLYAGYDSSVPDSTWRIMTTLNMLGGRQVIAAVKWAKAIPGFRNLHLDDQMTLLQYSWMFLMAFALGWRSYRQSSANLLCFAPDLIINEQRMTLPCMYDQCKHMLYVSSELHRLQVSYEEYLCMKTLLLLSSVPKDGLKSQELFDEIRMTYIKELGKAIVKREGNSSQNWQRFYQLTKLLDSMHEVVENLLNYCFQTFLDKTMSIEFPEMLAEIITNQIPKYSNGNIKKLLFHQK

CN1C2C=C3C(C#N)=C(N)C(C#N)(C#N)[C@@H](c4ccc(Cl)cc4)[C@@H]3C1CC2 (some centres undefined)
inactive: activity change, negative = inhibition [1] -8.82% | activity, negative = inhibition [2] 5.5% | Potency [3] > 20.6 µM

Nc1nnnn1/N=C/c1ccco1
inactive: activity change, negative = inhibition [1] 2.89% | activity, negative = inhibition [2] -1.38% | Potency [3] > 20.6 µM

C=CCOc1nc2c(c(=O)n(C)c(=O)n2C)n1Cc1c(Cl)cccc1Cl
inactive: activity change, negative = inhibition [1] 0.413% | activity, negative = inhibition [2] 3.61% | Potency [3] > 20.6 µM

CC(C)(C)c1cccc(/C=N/O)c1O
inactive: activity change, negative = inhibition [1] -17.8% | activity, negative = inhibition [2] -5.38% | Potency [3] > 20.6 µM

CCN(CC)CCCn1c(C)cc2c(c1=O)C(c1ccc(OC)c(OC)c1OC)C(C#N)=C(N)O2 (centres undefined)
inactive: activity change, negative = inhibition [1] 6.36% | activity, negative = inhibition [2] 10.3% | Potency [3] > 20.6 µM

CCOc1ccc(N2C(=O)CC(N)C2=O)cc1 (centres undefined)
inactive: activity change, negative = inhibition [1] -19.2% | activity, negative = inhibition [2] -5.4% | Potency [3] > 20.6 µM

CCOC(=O)c1ccc(N=CC2=C(O)CC(c3ccco3)CC2=O)cc1 (centres undefined)
inactive: activity change, negative = inhibition [1] 2.87% | activity, negative = inhibition [2] -4% | Potency [3] > 20.6 µM

COc1ccc(-c2oc3ncn4nc(COc5ccccc5)nc4c3c2-c2ccc(OC)cc2)cc1
inactive: activity change, negative = inhibition [1] -11.5% | activity, negative = inhibition [2] 4.11% | Potency [3] > 20.6 µM

CCCn1c(SCC#N)nc2c(c1=O)C1(CCCC1)Cc1ccccc1-2
inactive: activity change, negative = inhibition [1] 13.8% | activity, negative = inhibition [2] 2.26% | Potency [3] > 20.6 µM

COc1ccc(/C(O)=C2\C(=O)C(=O)N(c3cc(C)on3)C2c2ccccc2OC)cc1C (centres undefined)
inactive: activity change, negative = inhibition [1] -17.1% | activity, negative = inhibition [2] -23.5% | Potency [3] > 20.6 µM

CC1CN(C2CCN(C(=O)c3ccccc3)CC2)CC(C)O1 (centres undefined)
inactive: activity change, negative = inhibition [1] -5.21% | activity, negative = inhibition [2] 3.62% | Potency [3] > 20.6 µM

Cc1ccc(/C(O)=C2/C(=O)C(=O)N(Cc3ccco3)C2c2cccs2)cc1 (centres undefined)
inactive: activity change, negative = inhibition [1] 2.29% | activity, negative = inhibition [2] -12.7% | Potency [3] > 20.6 µM

CC1(C)Cc2nc3sc4c(N(CCO)CCO)ncnc4c3cc2CO1
inactive: activity change, negative = inhibition [1] 1.68% | activity, negative = inhibition [2] -5.3% | Potency [3] > 20.6 µM

CCOC(=O)c1[nH]c2ccc(F)cc2c1N=C(C)N(CC)CC
inactive: activity change, negative = inhibition [1] 4.09% | activity, negative = inhibition [2] 5.12% | Potency [3] > 20.6 µM

Cc1ccc(OCC(=O)N2CCC(N3CCCCCC3)CC2)cc1
inactive: activity change, negative = inhibition [1] 3.92% | activity, negative = inhibition [2] 17.9% | Potency [3] > 20.6 µM

COc1ccc(CN(C#N)c2nc(SC)nc(N(C)C)n2)cc1
inactive: activity change, negative = inhibition [1] -3.69% | activity, negative = inhibition [2] 2.92% | Potency [3] > 20.6 µM

COC(=O)c1ccc(Oc2nc3ccccc3n3c(C)nnc23)cc1
inactive: activity change, negative = inhibition [1] 13% | activity, negative = inhibition [2] 4.74% | Potency [3] > 20.6 µM

CC1(C)Cc2c(C#N)c(N3CCOCC3)nc(-c3ccccc3)c2CO1
inactive: activity change, negative = inhibition [1] -10.7% | activity, negative = inhibition [2] 6.12% | Potency [3] > 20.6 µM

Cn1c(=O)c2c3c(sc2n2c(SCC(=O)c4ccc(Cl)cc4)nnc12)COC(C)(C)C3
inactive: activity change, negative = inhibition [1] -6.68% | activity, negative = inhibition [2] -0.164% | Potency [3] > 20.6 µM

CCC(NC(C)C)C(O)c1ccc(O)c2[nH]c(=O)ccc12 (centres undefined)
inactive: activity change, negative = inhibition [1] -12.1% | activity, negative = inhibition [2] 11.4% | Potency [3] > 20.6 µM

CCOC(=O)c1[nH]c2ccc(F)cc2c1NC(=O)CCN1CCSCC1
inactive: activity change, negative = inhibition [1] 0.77% | activity, negative = inhibition [2] 0.475% | Potency [3] > 20.6 µM

CCC1(C)Cc2c(sc3c2c(=O)n(C)c2nnc(SCC(=O)c4ccc(Cl)cc4)n32)CO1 (centres undefined)
inactive: activity change, negative = inhibition [1] -5.39% | activity, negative = inhibition [2] -5.38% | Potency [3] > 20.6 µM

Brc1ccc(-c2cnc3n2CCCC3)cc1
inactive: activity change, negative = inhibition [1] 1.22% | activity, negative = inhibition [2] 16.1% | Potency [3] > 20.6 µM

O=C(NC1CCCCC1)N1CCSC1=Nc1ccccc1
inactive: activity change, negative = inhibition [1] 4.48% | activity, negative = inhibition [2] -11.7% | Potency [3] > 20.6 µM

CCCCNC1=C(Br)C(=O)CC(C)(C)C1
inactive: activity change, negative = inhibition [1] 4.07% | activity, negative = inhibition [2] -6.99% | Potency [3] > 20.6 µM

Cn1c(=O)c2c(nc(SCCN3CCCCC3)n2Cc2ccc(Cl)cc2)n(C)c1=O
inactive: activity change, negative = inhibition [1] 11.2% | activity, negative = inhibition [2] -9.94% | Potency [3] > 20.6 µM

CC(=O)Nc1ccc(-c2cc3ccccc3o2)cc1
inactive: activity change, negative = inhibition [1] -10.3% | activity, negative = inhibition [2] -0.606% | Potency [3] > 20.6 µM

COC(=O)NCC12CC3CC(C1)CC(CNC(=O)OC)(C3)C2
inactive: activity change, negative = inhibition [1] 3.64% | activity, negative = inhibition [2] -1.03% | Potency [3] > 20.6 µM

COC(=O)CN(c1nc(C)c(Cl)c(OC)n1)S(=O)(=O)c1ccc(C)cc1
inactive: activity change, negative = inhibition [1] 6.71% | activity, negative = inhibition [2] 3.43% | Potency [3] > 20.6 µM

Cn1c(=O)c2c(nc(NCc3ccco3)n2Cc2ccc(Cl)cc2Cl)n(C)c1=O
inactive: activity change, negative = inhibition [1] 4.86% | activity, negative = inhibition [2] -17.6% | Potency [3] > 20.6 µM

CCC1CCCCN1c1nc(-c2cccc(OC)c2O)nc2ccccc12 (centres undefined)
inactive: activity change, negative = inhibition [1] -8.8% | activity, negative = inhibition [2] -4.92% | Potency [3] > 20.6 µM

COc1cc2c(C(=O)N3CCN(c4ccccc4)CC3)c(C)oc2cc1Br
inactive: activity change, negative = inhibition [1] 3.59% | activity, negative = inhibition [2] -12.8% | Potency [3] > 20.6 µM

Nc1c(C(=O)NCC2CCCO2)c2nc3ccccc3nc2n1/N=C/c1ccncc1 (centres undefined)
inactive: activity change, negative = inhibition [1] -7.06% | activity, negative = inhibition [2] -9.64% | Potency [3] > 20.6 µM

CCOC(=O)CSc1nnc2n(C3CCCCC3)c(=O)c3c4c(sc3n12)CCCC4
inactive: activity change, negative = inhibition [1] -9.49% | activity, negative = inhibition [2] -21.4% | Potency [3] > 20.6 µM

CCOC(=O)CSC1=C(C#N)C(=O)NC2(CCCCC2)S1
inactive: activity change, negative = inhibition [1] -9.68% | activity, negative = inhibition [2] 8.1% | Potency [3] > 20.6 µM

CCC1(C)Cc2c(sc3c2c(=O)n(C)c2nnc(SCc4ccc5c(c4)OCO5)n32)CO1 (centres undefined)
inactive: activity change, negative = inhibition [1] 11.8% | activity, negative = inhibition [2] -3.34% | Potency [3] > 20.6 µM

COC(=O)c1ccc(CSc2ncnc3c2sc2nc(N4CCOCC4)c4c(c23)CCCC4)o1
inactive: activity change, negative = inhibition [1] 20.1% | activity, negative = inhibition [2] 25.6% | Potency [3] > 20.6 µM

Cc1cc(C)n(-c2nnc(C)n2/N=C/c2ccccc2F)n1
inactive: activity change, negative = inhibition [1] 8.65% | activity, negative = inhibition [2] 18% | Potency [3] > 20.6 µM

O=C(c1cccs1)N1CCC(N2CCN(c3ccccc3)CC2)CC1
inactive: activity change, negative = inhibition [1] 9.88% | activity, negative = inhibition [2] -2.08% | Potency [3] > 20.6 µM

CCC12CN3CC(CC)(CN(C1)C3c1c(O)ccc3ccccc13)C2=O (centres undefined)
inactive: activity change, negative = inhibition [1] 2.68% | activity, negative = inhibition [2] -7.82% | Potency [3] > 20.6 µM

CC1CCN(c2[nH]c(=S)c(C#N)c3c2CCCC3)CC1
inactive: activity change, negative = inhibition [1] 10.9% | activity, negative = inhibition [2] -15.1% | Potency [3] > 20.6 µM

COc1ccccc1NC(=O)C1=C(C)NC(SCC(=O)c2ccc(C)cc2)=C(C#N)C1c1ccco1 (centres undefined)
inactive: activity change, negative = inhibition [1] -8.91% | activity, negative = inhibition [2] -6.63% | Potency [3] > 20.6 µM

CCOC(=O)c1[nH]c2ccc(Br)cc2c1NC(=O)CNC
inactive: activity change, negative = inhibition [1] 18.8% | activity, negative = inhibition [2] -1.05% | Potency [3] > 20.6 µM

CCOc1ccccc1N1CCN(c2nc3ccccc3nc2C(C#N)C(=O)OC(C)C)CC1 (centres undefined)
inactive: activity change, negative = inhibition [1] 16.5% | activity, negative = inhibition [2] -13.8% | Potency [3] > 20.6 µM

CC1(C)Cc2c(c(-c3ccco3)[nH]c(=O)c2C#N)CS1
inactive: activity change, negative = inhibition [1] -2.31% | activity, negative = inhibition [2] 11.6% | Potency [3] > 20.6 µM

COc1ccc(Nc2oc(-c3cccs3)nc2C#N)cc1
inactive: activity change, negative = inhibition [1] -23.7% | activity, negative = inhibition [2] -1.34% | Potency [3] > 20.6 µM

Nc1ccc2oc(-c3cc(Br)ccc3Cl)nc2c1
inactive: activity change, negative = inhibition [1] -29.4% | activity, negative = inhibition [2] 0.658% | Potency [3] > 20.6 µM

CC1CCc2cc(F)cc3c(O)c(C(=O)NCc4ccco4)c(=O)n1c23 (centres undefined)
inactive: activity change, negative = inhibition [1] -28.9% | activity, negative = inhibition [2] -2.44% | Potency [3] > 20.6 µM

N#CC1=C2SCC(O)(c3ccccc3)N2C(=O)CC1c1ccccc1 (centres undefined)
inactive: activity change, negative = inhibition [1] -17.2% | activity, negative = inhibition [2] -21.7% | Potency [3] > 20.6 µM

COc1cc2[nH]c3c(=O)n(CCN(C(C)C)C(C)C)cnc3c2cc1OC
inactive: activity change, negative = inhibition [1] -1.5% | activity, negative = inhibition [2] 6.66% | Potency [3] > 20.6 µM

CCn1c(SCC(=O)N2CCOCC2)nc2sc3c(c2c1=O)CCCC3
inactive: activity change, negative = inhibition [1] -8.7% | activity, negative = inhibition [2] -6.44% | Potency [3] > 20.6 µM

Clc1ccc(-c2nnc3sc(Cc4cccs4)nn23)c(Cl)c1
inactive: activity change, negative = inhibition [1] -25% | activity, negative = inhibition [2] 12.6% | Potency [3] > 20.6 µM

CCOC(=O)c1c(SC)nc(SC)c2c1CCC2
inactive: activity change, negative = inhibition [1] -12.6% | activity, negative = inhibition [2] -4.26% | Potency [3] > 20.6 µM

CC1(C)Cc2c(C#N)c(SCCOc3ccccc3)nc(N3CCOCC3)c2CO1
inactive: activity change, negative = inhibition [1] -5.93% | activity, negative = inhibition [2] -22.3% | Potency [3] > 20.6 µM

COc1ccccc1-c1nn2c(-c3ccco3)nnc2s1
inactive: activity change, negative = inhibition [1] 0.523% | activity, negative = inhibition [2] -5.72% | Potency [3] > 20.6 µM

CCc1cc(=O)oc2c(CN3CCN(C)CC3)c(O)c(Cl)cc12
inactive: activity change, negative = inhibition [1] 12.5% | activity, negative = inhibition [2] 2.51% | Potency [3] > 20.6 µM

Cc1c(O)c(CN2CCCCC2)cc2c3c(c(=O)oc12)CCC3
inactive: activity change, negative = inhibition [1] 6.76% | activity, negative = inhibition [2] -1.68% | Potency [3] > 20.6 µM

COc1cccc(CNc2ccc(Br)cn2)c1O
inactive: activity change, negative = inhibition [1] -25.3% | activity, negative = inhibition [2] -14.6% | Potency [3] > 20.6 µM
